# From the OligoGym collection
# Target: RPL19
# Experiment: pooled miR-30 sensor sort-seq; sequence = guide strand
# Conditions: shRNA
# Note: reference of the scale not given here.
row,Sequence,sensor-assay potency score (higher = more potent)
1,ATTGGGGTCTAACCAGACCTTC,-1.59
2,ATTGGCTGTACCCTTCCGCTTA,-0.619
3,ATACATGTGGCGATCGATCTTC,0.46
4,TTTTTGAACACATTCCCCTTCA,-0.0211

# Target: RPL27
# Experiment: as above
# Conditions: shRNA
row,Sequence,sensor-assay potency score (higher = more potent)
1,TCTCTCTTCAAACTTGACCTTG,-0.698
2,TTGTTCTTGCCTGTCTTGTATC,-1.8
3,ATATCCACAGAGTACCTTGTGG,-0.336
4,TATCTTTGATCTCTTGGCGATC,-1.37
5,TACACTTTCACAAAAGATTTTA,-0.949
6,TTTATCTTTGATCTCTTGGCGA,-0.218
7,AGGATCTCTGAAGACATCCTTA,-1.41
8,TTCTTCACGATGACAGCTTTGC,-0.801
9,TTTAAGAGCAGGATCTCTGAAG,-0.365
10,TTATCTTTGATCTCTTGGCGAT,-0.525
11,ATTGACGACAGTTTTGTCCAAG,-1.31
12,TTCACGATGACAGCTTTGCGTC,-0.995

# Target: RPS27
# Experiment: as above
# Conditions: shRNA
row,Sequence,sensor-assay potency score (higher = more potent)
1,TTCCTCTTCTCCTCTTCTGGAG,-0.516
2,TTTTATAGCATCCTGGGCATTT,-0.741
3,TAAGCCTTGCTTTTCCTCCTGT,0.376
4,TTGCTTTTCCTCCTGTAGGCTG,-0.847
5,TGGTGATTTTATAGCATCCTGG,-1.63
6,TTTCACATCCATGAAGTAGGAA,0.096
7,TGAAGGAACATCCTTCTGTAAG,-1.76
8,TGATTTTATAGCATCCTGGGCA,-0.287
9,TTGTGCATGGCTAAAGACCGTG,-0.673
10,TCCTCTTCTCCTCTTCTGGAGA,-1.67
11,TTCACATCCATGAAGTAGGAAT,-1.13
12,TTCTTCTTGTGTTTCCTCTTCT,0.637

# Target: RPS28
# Experiment: as above
# Conditions: shRNA
row,Sequence,sensor-assay potency score (higher = more potent)
1,TTTACATTGCGGATGATGGATC,-1.07
2,TTGGTGACCCTGGCCAGCTTGA,-1.2
3,TCGCTCTGACTCCAAAAGGGTG,-1.7
4,TGATGGATCGGCTCGTGTCGTC,-1.07
5,TCGGCTCGTGTCGTCCATGAAT,-1.75
6,TTGCGGATGATGGATCGGCTCG,-1.36
7,TTTTACATTGCGGATGATGGAT,-0.481
8,AATTCCACGCGCACCTGCGTGC,-0.771
9,TGGATCGGCTCGTGTCGTCCAT,-1.14
10,TGTCCCTGAGAACCGGTCCTGC,-1.38
11,TGCACTGTCCCTGAGAACCGGT,-1.07
